# Screening results: PubChem, several laboratories
# PABP FP inh = blocks human PABP binding to poly(A) RNA | P11940 | fluorescence polarization | inhibition, % at 35 µM | 290,000 tested, 1% active | AID 2014;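 also: calls also rest on retests at 20 µM and on dose response follow-up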
# MLLE-PAM2 inh = inhibitors of microRNA-mediated deadenylation, human PABP1 MLLE binding; inhibition, % at 20 µM; 360,000 tested, 0.36% active; AID 588489; P11940; GST-MLLE / FITC-PAM2 fluorescence polarization; in the data active = inhibition above about 35%, passing the limit was not always enough
# ALR H2O2 inh = human ALR oxidase inhibition via reduced H2O2 | P55789 | purified ALR, DTT oxidation, H2O2 HRP-luminol luminescence | inhibition, % (no concentration beside the values) | 290,000 tested, 3.8% active | AID 485317;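 active = mean replicate inhibition above about 79%, with every replicate also reaching it, limit read from the data; inconclusive = only one of the two criteria met; inactive = mean below limit and not every replicate reaching it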
# Target sequence (P55789 whole entry, looked up): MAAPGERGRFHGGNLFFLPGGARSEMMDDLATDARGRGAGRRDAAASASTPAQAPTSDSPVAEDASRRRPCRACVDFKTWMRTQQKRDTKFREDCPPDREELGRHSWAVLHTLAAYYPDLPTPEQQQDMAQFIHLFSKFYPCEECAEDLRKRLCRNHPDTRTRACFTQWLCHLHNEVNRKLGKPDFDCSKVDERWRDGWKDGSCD
# Efflux pump inh = antifungal efflux pump inhibition, Nile Red retention. inhibition, % at 10 µM. 330,000 tested, 0.44% active. S. cerevisiae Candida pump triplex;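 active = plate passing quality check with inhibition over a set limit, or well fluorescence over plate mean plus 4 SD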;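 also: Nile Red retained in pooled yeast measured as flow cytometry median fluorescence; higher means more Nile Red kept so more efflux inhibition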
# UBC9 SUMO inh = blocks human SUMOylation mediated by UBC9; HTRF SUMOylation assay, SAE1/SAE2 + UBC9, in vitro; inhibition, % at 35 µM; 290,000 tested, 0.36% active; P63279; in the data active = inhibition above about 50%, passing the limit was not always enough; inconclusive = no clear call, values can overlap the other calls
# Target sequence (P63279 whole entry, looked up): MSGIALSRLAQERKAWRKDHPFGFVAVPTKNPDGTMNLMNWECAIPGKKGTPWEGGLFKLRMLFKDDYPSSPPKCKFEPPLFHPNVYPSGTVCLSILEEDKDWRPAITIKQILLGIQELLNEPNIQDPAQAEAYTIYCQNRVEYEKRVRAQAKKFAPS
# eIF4H inh = inhibitors of RNA binding by human eIF4H; eIF4H fluorescence polarization binding assay; AID 2012; inhibition, % at 35 µM; Q15056; 290,000 tested, 0.94% active;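 also: calls also rest on retests at 20 µM and on dose response follow-up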
# Numbers stand for hits; – = inactive; ? = inconclusive; · = no result shown; + = active, no number; ! = repeats disagree. Compounds with a hit are over-represented: about 4.7% of the library has one in this group of screens. Unless noted, no rule for the calls is given here.
SMILES,PABP FP inh,MLLE-PAM2 inh,ALR H2O2 inh,Efflux pump inh,UBC9 SUMO inh,eIF4H inh
CC(C)[C@]12CC(=O)[C@H](C)[C@H]1C2,·,–,–,–,·,·
Cn1cc(NC(=O)CCl)cn1,–,–,–,–,–,1.5
ClCCNc1nc2ccc(Cl)cc2[nH]1,–,–,98,–,–,–
Cc1ccc(/C=C2/C(=O)NC(=O)N(CC3CCCO3)C2=O)s1 (centres undefined),–,–,97,–,–,–
Cc1ccc(-c2nc(CS(=O)CC(=O)N3CCC4(CC3)OCCO4)c(C)o2)cc1 (centres undefined),–,–,99,–,–,–
CCOC(=O)c1ccc(NC(=O)N2C[C@@H]3C[C@@H](C2)c2cccc(=O)n2C3)cc1,–,–,–,–,–,–
CCOC(=O)c1c(NS(=O)(=O)c2ccccc2)n(CCCOC)c2nc3ccccc3nc12,–,–,–,–,100,–
COc1ccc(N2C(=O)/C(=C/c3cc(C)n(-c4ccc(C)cn4)c3C)C(=O)NC2=S)c(OC)c1,+,–,–,–,–,–
COc1cc2c(cc1OC)C1[C@H]3C(=CC[C@H]1OC2O)CCN3C (some centres undefined),·,–,–,–,·,·
CCCCNC(=O)c1c(N)n(CCCOC)c2nc3ccccc3nc12,–,–,·,–,99,–
COc1cc(OC)c(OC)cc1CNCCc1ccc2c(c1)OCO2,–,–,·,–,–,–
CCN(CC)c1ccc(N=Cc2c(O)n(-c3cc(OC)ccc3OC)c(=O)[nH]c2=O)cc1,0.1,–,95.1,–,–,98.9
CCCCn1c(O)c(/C=N/NC(=O)c2ccncc2)c(=O)[nH]c1=S,–,–,98.8,–,–,–
CCCNC(=O)N1[C@H]2CC[C@@H]1C(C(=O)OC)=C(c1ccc(C(C)=O)cc1)C2,·,–,–,–,·,·
CCOC(=O)CSc1ccc(C(=O)N2CCC3(CC2)OCCO3)cc1[N+](=O)[O-],–,–,–,–,–,–
CCn1nc(-c2ccccc2)nc2c(=O)n(C)c(=O)nc1-2,–,–,–,–,104,?
C=C[C@@]12CN(C)[C@H]3[C@H]1[C@@]1(C(=O)Nc4ccccc41)C1CC2[C@@H]3CO1,·,–,–,–,·,·
CN(C)C1C(=O)C(C(N)=O)=C(O)C2(O)C(=O)C3=C(O)c4c(O)cccc4C(C)(O)C3C(O)C12 (centres undefined),100,–,–,–,–,99
O=C1NC(=O)C(=Cc2ccc(-c3ccc(Cl)cc3)o2)C(=O)N1,–,–,94,–,–,–
C=C(C=O)CC1CC(O)[C@]2(C)OC3C[C@@H]4OC5C[C@]6(C)O[C@]7(C)CCC8OC9C[C@]%10(C)OC(/C(C)=C\CO)C(O)CC%10OC9CC(C)C8OC7CC6O[C@]5(C)C/C=C\C4OC3CC2O1 (some centres undefined),·,–,–,–,·,·
COc1ccc(CC2C(=O)NC(C)C(=O)N(C)C3C(=O)N(C)C(Cc4ccc(O)c(c4)Oc4ccc(cc4)C3O)C(=O)NC(C)C(=O)NC(C)C(=O)N2C)cc1 (centres undefined),·,–,·,·,·,·
COc1ccc(NC(c2ccccc2)P(=O)(Oc2ccccc2)Oc2ccccc2)cc1 (centres undefined),–,–,–,–,–,–
O=C1NC(=S)N(c2ccc(Cl)cc2)C(=O)/C1=C/N1CCN(C(=O)c2ccco2)CC1,49.4,–,96.6,–,–,–
CN1C(=O)C(Cc2ccccc2)C(=O)N(C)C1=O,·,–,·,·,·,·
CCOC(=O)c1c(N)n(CCCOC(=O)c2ccco2)c2nc3ccccc3nc12,–,–,–,–,–,–
SMILES,PABP FP inh,MLLE-PAM2 inh,ALR H2O2 inh,Efflux pump inh,UBC9 SUMO inh,eIF4H inh
O=S(=O)(c1ccccc1)N1CCN2CCCC2C1 (centres undefined),82,–,–,–,–,96
Cc1cccc(-n2c(C)nc3ccccc3c2=O)c1C,75,–,–,–,–,–
O=C1NC(=O)N(c2ccccc2)C(=O)/C1=C/c1ccc2c(c1)Cc1ccccc1-2,–,·,–,–,–,–
Oc1ccc(CC2CC3CCN2CC3)cc1O (centres undefined),–,–,99,–,–,–
CC(C)CNC(=O)/C=C/C=C/CCCCCC/C=C/c1ccc2c(c1)OCO2,·,–,·,–,·,·
Cc1ccc(/C=C2\C(=O)NC(=S)N(c3cccc(F)c3)C2=O)o1,20.1,–,–,–,–,–
O=C1NC(=O)C2(Cc3ccccc3N3CCCC32)C(=O)N1c1ccccc1 (centres undefined),–,–,–,–,–,–
Cc1cccc(C#N)c1,·,–,–,–,·,·
Cc1cccc(N2C(=O)NC(=O)/C(=C/c3ccc([N+](=O)[O-])o3)C2=O)c1,122.4,·,–,–,–,79.6
Cc1ccccc1-n1c(C)nc2ccccc2c1=O,–,–,–,–,–,–
CN(C)c1ccc(/C=C/[N+](=O)[O-])cc1,–,–,98,–,–,–
CC(Cc1ccccc1Sc1ccc(O)cc1)N(C)C (centres undefined),–,–,99.0,–,–,–
Cc1ccc[n+](CC(O)Cn2c3ccccc3c3ccccc32)c1 (centres undefined),–,–,·,–,–,–
CN1CCN2c3ccc(N)cc3CC3(C(=O)NC(=O)NC3=O)C2C1 (centres undefined),?,–,·,·,79,–
CCOc1cc2c(cc1OCC)-n1cccc1C(c1ccc(F)c(OC)c1)NC2 (centres undefined),–,–,–,–,–,–
ClCCOCOCCCl,·,–,–,–,·,·
O=S(=O)(c1ccccc1)N1CCCCC1c1cccnc1 (centres undefined),–,–,–,–,–,–
O=[N+]([O-])c1ccc(Nc2ccccc2)cc1,–,–,–,–,–,–
CC(=O)c1ccc(OCC(=O)N2CCCC(N3CCN(c4ccccc4C)CC3)C2)cc1 (centres undefined),–,–,–,–,–,–
Clc1ccccc1CNC1CN2CCC1CC2 (centres undefined),–,–,–,–,–,–
COc1ccc(Cn2c(N)c(C(=O)NCc3ccco3)c3nc4ccccc4nc32)cc1OC,–,–,–,–,99.9,–
Cc1ccc(OC(=O)N(C)C[C@H]2OCc3cnnn3CCCC(=O)N([C@H](C)CO)C[C@@H]2C)cc1,·,–,·,·,·,·
COc1cc(/C=C2\C(=O)NC(=O)N(c3ccccc3)C2=O)c([N+](=O)[O-])cc1OC,–,49,·,·,–,–
O=C(O)Cn1cc(C=C2C(=O)NC(=O)NC2=O)c2ccccc21,64.9,–,–,–,–,?
Cc1cc(NC(=O)CCl)no1,–,–,–,–,–,–
CCCCn1c(O)c(C(C)=NCCc2c[nH]c3ccccc23)c(=O)[nH]c1=O,66,–,–,–,–,84
CCN(CC)CCOC(=O)C(O)(c1ccccc1)c1ccccc1,–,–,–,–,–,–
O=c1cccc2n1CC1CC2CN(S(=O)(=O)c2ccccc2)C1 (centres undefined),–,–,–,–,–,–
Cc1cccc(N2C(=O)CC(=O)NC2=O)c1,–,–,–,–,–,69
CC(C)N1C(=O)CC2(CC[N+](C)(CCOC(=O)C(O)(c3ccccc3)c3ccccc3)CC2)C1=O (centres undefined),60.8,–,–,–,–,1.2
